# A selection: hits, their analogues and other compounds. The true share with any hit is near 11%.
# AMA1 RON2 block = AMA1-RON2 (P. falciparum) interaction inhibition; AlphaScreen AMA1-biotinylated RON2 peptide binding; Potency, µM (series often up to 58.2 µM), for the others: top-dose activity change, negative = inhibition, hits mostly inhibitors; 360,000 tested, 0.2% active;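 note: 0% = vehicle wells and -100% = peptide control; nearly all actives have a fitted effect of over 45% in size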
#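 AMA1 (3D7) with his tag at 25 nM final met compounds first, then biotinylated RON2 peptide at 25 nM; detection used donor plus acceptor beads, 10 µg/mL apiece, read by AlphaScreen after 30 min at room temperature.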
# HCV inhibitor = inhibitors of hepatitis C virus infection | Huh7.5.1 HCVcc-Cre infection, luciferase reporter, 44 h | Potency, µM (top dose mostly 41.8 µM), inactives show top-dose activity change, negative = inhibition, hits mostly inhibitors | 340,000 tested, 3.4% active | AID 651820
#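 Whole-lifecycle infectious HCVcc-Cre system; cells 1,000/well, compound then virus (~0.5 moi) added 4 h after plating, 44 h culture. Luciferase read 15 sec following 15 min substrate incubation, room temp.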
# Pf growth 96h = P. falciparum growth inhibition at 96 hour, primary screen for plastid delayed-death inhibitors | AID 504834 | 320,000 tested, 6.9% active | Potency, µM (titrated, usually from 28.7 µM), inactives show at the highest dose activity change, negative = inhibition, hits mostly inhibitors | P. falciparum luciferase reporter growth, 96 h
#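 Delayed-death screen, second-generation endpoint: infected erythrocytes, 2% hematocrit, 0.05% parasitemia final; 96 hours at 37 C, 5% CO2; luciferase detection reagent; luminescence decrease equals reduced growth.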
# Pf growth 48h = inhibits P. falciparum growth in the first generation, 48 h | 310,000 tested, 5.9% active | P. falciparum luciferase growth in erythrocytes, 48 h | Potency, µM (series often up to 28.7 µM), for the others: at the top dose activity change, negative = inhibition, most hits filed as inhibitors
#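 Cell-based growth assay: transgenic P. falciparum expressing firefly luciferase, cultured in red cells within RPMI 1640 containing 0.5% w/v Albumax, 24 mM bicarbonate and gentamycin. A drop in luciferase activity indicates inhibition.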
# Starred values were filed as active, the others as inactive; ? = inconclusive; · = no result shown; [ ] = another dose, or the depositor's remark. Calls come from the whole dose curve; as a rule, active = well fitted curve in the direction sought with a large enough effect; inconclusive = small, poorly fitted or top-dose-only effect, or another doubt; inactive = no such curve, though single readings can be large; an effect the other way counts as inactive or inconclusive. Unless noted, % is set by controls: 0 for no effect and ±100 for the full control effect; potency is the fitted concentration of half-maximal effect.
SMILES,AMA1 RON2 block,HCV inhibitor,Pf growth 96h,Pf growth 48h
CCC(CC)NC(=O)c1cccc([N+](=O)[O-])c1C,5.7%,0.2%,1.31µM*,8.0%
O=C(CSc1nc(-c2ccccc2)cc(C(F)(F)F)n1)NCc1cccs1,6.5%,0.1%,-10.6%,-0.3%
Cc1ccc(S(=O)(=O)c2nc(/C=C/c3ccccc3)oc2N2CCC(C(N)=O)CC2)cc1,-7.5%,·,·,·
O=C(Cc1ccsc1)NNC(=O)c1ccccc1O,41.9%,?,33.1%,10.9%
CCOC(=O)c1c(C)n(C)c2ccc(OC)c(NC(=O)CN3CCN(Cc4ccccc4)CC3)c12,-1.3%,?,25.8%,10.4µM*
O=C(CSc1nc2ccccc2s1)Nc1nccs1,0.6%,14.8%,99.9%,14.4%
CN(C(=O)CC1C(=O)NCCN1Cc1ccc(F)c(F)c1)C1CCOCC1 (stereo not given),14.2%,16.4%,?,42.5%
CC1Oc2ccc(C#N)cc2N(Cc2ccccc2OC(F)(F)F)C1=O (stereo not given),-5.9%,·,·,·
CCCCc1cc(=O)oc2cc(C)cc(OCC(=O)NCc3ccncc3)c12,1.6%,-14.2%,2.33µM*,?
Cc1ccc(CN2C(=O)C3CCCN3c3ccc(S(=O)(=O)N4CCOCC4)cc32)cc1 (stereo not given),·,·,1.65µM*,4.65µM*
Cc1ccc(S(=O)(=O)c2c(N)n(-c3ccccc3)c3nc4ccccc4nc23)cc1,5.8%,?,?,?
CCCn1nnnc1NCc1ccccc1Cl,-3.2%,13.6%,21.9%,-5.6%
O=S(=O)(c1ccc(SCCOc2ccc(Br)cc2)nc1)N1CCCC1,-1.8%,5.62µM*,?,?
CCCCNC(=O)c1nc(C2CCN(S(=O)(=O)c3ccc(C(F)(F)F)cc3)CC2)oc1-c1ccccc1,9.9%,·,·,·
CC(C)c1ccccc1NC(=O)CNCCOc1ccccc1F,?,6.9%,-14.1%,·
Cc1ccc(S(=O)(=O)N2CCC(CN3C(=O)c4cccc5cccc(c45)C3=O)CC2)cc1,-1.0%,?,?,?
CCCCCCCC/C=C\CCCCCCCC(=O)NCc1ccc(O)c(OC)c1,·,·,16.9µM*,?
CCCNC(=O)c1sc2c(c1C(=O)Nc1ccccn1)CCCC2,-17.1%,10µM*,?,-22.0%
COc1cccc(-c2nc(NCc3ccccc3)c3ccccc3n2)c1O,-5.1%,?,?,14.7µM*
CCN1CCN(Cc2ccc(NC(=O)c3ccc(C)c(NC(=O)C(=O)c4c[nH]c5ccccc45)c3)cc2C(F)(F)F)CC1,?,?,0.415µM*,0.37µM*
Cc1ccc(CN2CCNC(=O)C2CC(=O)N(C)CCc2ccccc2)cc1 (stereo not given),-0.4%,0.0%,7.38µM*,?
O=C(NC(=S)N1CCCc2ccccc21)c1ccc([N+](=O)[O-])cc1,-28.0%,?,7.38µM*,?
COc1ccc(C(=O)NNC(=O)C2CC=CCC2)cc1 (stereo not given),24.5%,-4.6%,2.33µM*,59.2%
CCOC(=O)C(NC(=O)c1ccc(OC)cc1)(OCC1(CC)COC1)C(F)(F)F (stereo not given),17.4%,9.7%,13.1µM*,13.1µM*
Cc1nn(-c2nnc(NC3CCCCC3)nn2)c(C)c1Br,1.0%[11.6 µM],-2.0%,?,?
COc1ccc(-n2nnnc2C(c2ccccc2)N2CCN(C/C=C/c3ccccc3)CC2)cc1 (stereo not given),-28.0%,·,·,·
O=C(CNC(=O)c1ccc(Br)o1)NCc1ccc(F)cc1,13.7%,16.4%,22.3%,18.3%
CN(C)c1nc(NCc2ccccc2)nc(N/N=C/c2ccc(Cl)cc2Cl)n1,7.7%,24.3%,9.28µM*,?
CCc1cc(=O)oc2c3c(cc(OCC(=O)NCc4ccncc4)c12)OC(C)(C)CC3,-11.2%,?,?,10.4µM*
Cc1cc(C)n2nc(SCc3ccccc3F)nc2n1,0.2%,-8.3%,38.4%,-0.6%[0.00184 µM]
